According to PubChem BioAssay (NCATS):
Results filed as inconclusive are left out. A call without a number means that no potency is given here. Active and inactive are the calls of the source. The call rests on the fitted dose curve; in most records, active means well fitted cell-killing curve with a large enough effect; inconclusive means small, poorly fitted or top-dose-only effect; inactive means flat fitted curve, though single readings scatter.

assay: Cell Viability - LYMP2-022 (AID 987); conditions: LYMP2-022 lymphoblastoid cell viability; series mostly up to 92.2 µM; further: nearly all actives have a fitted effect of over 55% in size
Description: NIH Chemical Genomics Center [NCGC]
NIH Molecular Libraries Screening Centers Network [MLSCN]
National Institutes of Environmental Health Sciences [NIEHS]
National Toxicology Program [NTP]
We have developed a 1536-well cell-based assay for quantitative high throughput screening (qHTS) against a number of cell lines to determine in vitro cytotoxicity of small molecules. This particular assay uses a human lymphoblastoid cell line (LYMP2-022) purchased from Coriell Institute for Medical Research.
NCGC Assay Protocol Summary:
The CellTiter-Glo luminescent cell viability assay (Promega) is a homogeneous method to measure the number of viable cells in culture. The end point readout of this assay is based on quantitation of intracellular ATP, an indicator of metabolic activity, using the luciferase reaction. Luciferase catalyzes the oxidation of beetle Luciferin to oxyluciferin and light in the presence of ATP. The luminescent signal is proportional to amount of ATP present.
Using the CellTiter-Glo luminescent cell viability assay, the amount of cellular ATP was measured in the lymphoblastoid cell line with complete culture medium following compound treatment for 24 hours. The assay was performed in opaque white Kalypsys 1536-well plates. In the screen, tetraoctylammonium bromide was used as positive control. Library compounds were measured for their ability to cause acute toxicity in the cell line, as reflected by a decrease in intracellular ATP levels, in a concentration-dependent manner. […] AC50 values were determined from concentration-response data modeled with the standard Hill equation.
qHTS protocol for CellTiter Glo lymphoblastoid cellular assay
[Step] [Parameter] [Value] [Description]
1. Reagent; 5 uL; 2500 lymphoblastoid cells/well
2. Time; 5 hr; 37 C incubation
4. Controls; 23 nL; Tetraoctylammonium bromide 6.4pM to 92 uM
5. Time; 24 hr; 37 C incubation
6. Reagent; 5 uL; CellTiter Glo reagent
7. Time; 30 min; Room Temperature
8. Detection; Luminescence; Viewlux plate reader
Keywords: cell viability, cytotoxicity, lymphoblastoid cell line, luminescence, NTPHTS, NTPHTS_NCGC, NIEHS, DSSTox, MLSMR, MLSCN, NIH Roadmap, qHTS, NCGC

SMILES | Potency
FC(Cl)(Cl)Cl | inactive
O=C(O)c1cccc(Cl)c1 | inactive
ClC(Cl)Br | inactive
CCCC[N+](=O)[O-] | inactive
Nc1cc(Cl)cc(C(=O)O)c1Cl | inactive
CCC(Cl)[N+](=O)[O-] (stereo not given) | inactive
CCOP(=S)(OCC)Oc1nc(Cl)c(Cl)cc1Cl | inactive
Brc1cccc(-c2ccccc2)c1 | inactive
CN(C)c1ccccc1 | inactive
C/C=C/CC#N | inactive
C=C(C)CCl | inactive
Cc1ccc(N)c(C)c1 | inactive
ClC(Cl)c1ccccc1 | inactive
C=CCBr | inactive
CCCCC(=O)Cl | inactive
N#CCc1ccccc1 | inactive
CCCCCCCCCCCCCl | inactive
Cc1ccc([N+](=O)[O-])cc1 | inactive
Nc1ccc2ccccc2c1 | inactive
CCCCC(CC)COC(=O)c1ccc(C(=O)OCC(CC)CCCC)c(C(=O)OCC(CC)CCCC)c1 (stereo not given) | inactive

SMILES | Potency
CCCBr | inactive
ClC(Cl)C(Cl)Cl | inactive
C=COC(C)=O | inactive
CC(C)CON=O | inactive
CCCCCOC(=O)c1ccccc1C(=O)OCCCCC | inactive
CC(=O)[O-].CC(=O)[O-].CC(=O)[O-].[Cr+3] | inactive
ClCc1ccccc1 | inactive
O=[N+]([O-])c1ccc(Cl)c(Cl)c1Cl | inactive
COc1ccccc1N | inactive
CC12CC1(C)C(=O)N(c1cc(Cl)cc(Cl)c1)C2=O (stereo not given) | inactive
CC(C)(OOC(C)(C)c1ccccc1)c1ccccc1 | inactive
Oc1c(Cl)cccc1Cl | inactive
C=CC(=O)OCCN(C)C | inactive
c1ccc2c(c1)CCNC2 | inactive
OCC(Cl)CCl (stereo not given) | inactive
ClCCBr | inactive
O=Cc1ccc2c(c1)OCO2 | inactive
Nc1ccc([N+](=O)[O-])cc1[N+](=O)[O-] | inactive
CCCCOCC1CO1 (stereo not given) | inactive
CCOP(=O)(OCC)OCC | inactive
